Experimental data as given in PubChem BioAssay AID540364 (The Scripps Research Institute Molecular Screening Center, 2011).
Out of some 360,000 compounds screened, about 2,000 (0.56%) were called active.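 How the source made its calls: active means activation above the average of all compounds screened plus 3 SD, cutoff fixed separately per campaign (cut at about 7.5% in these data); inactive means the rest.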 The list comes from a sample in which actives are over-represented; it also holds similar structures and randomly drawn compounds.

Test: GAA850 frataxin promoter reporter upregulation – cell-based, luciferase luminescence, HEK293 lucGAA850, primary screen (AID 540364);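 further: 0% = DMSO wells and 100% = 10 µM SAHA wells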
Details: HEK293 lucGAA850 FXN promoter luciferase reporter, 24 h; at 6 µM; stronger effect = higher value; percent of 10 µM SAHA response

SMILES | activation
Cn1c(CCN2CCCCCC2)nc2cc(NC(=O)Nc3ccccc3)ccc21 | 10.5% (active)
CC(Sc1nc2c([nH]c3ccccc32)c(=O)n1C)c1ccccc1 (stereo not given) | 13.8% (active)
CCOC(=O)C1(C)CCCN(C(=O)c2cccc(Cl)c2)C1 (stereo not given) | -0.57% (inactive)
Fc1c(F)c(C(F)(F)F)c(F)c(F)c1N1CCN(c2ccc3nnc(C(F)(F)F)n3n2)CC1 | -0.98% (inactive)
CC1=C(C(=O)N2CCOCC2)CC(CC(=O)NCc2cccc3ccccc23)C(=O)N1CCC1=CCCCC1 (stereo not given) | -1.16% (inactive)
O=C(N/N=C/C=C/c1ccco1)c1cccs1 | 11.9% (active)
CCCCc1ccc(S(=O)(=O)NC(=O)C2(C)CCN2C(=O)c2c(C)noc2C)cc1 (stereo not given) | 1.5% (inactive)
Cc1cc(C)nc(S/C=C/C(=O)c2ccccc2)n1 | 14.6% (active)
O=C1C=C(c2ccnc3cc(Cl)ccc23)C[C@@H](c2ccc3c(c2)OCO3)C1 | -1.07% (inactive)
C[C@H]([C@@H](O)[C@@H](O)[C@@H](C)C(C)(C)C)[C@H]1CC[C@H]2C3CC[C@H]4C[C@H](OS(=O)(=O)O)[C@@H](OS(=O)(=O)O)C[C@]4(C)[C@H]3CC[C@]12C (stereo not given in full) | -1.51% (inactive)
CN(C)[C@@H]1C(=O)C(C(N)=O)=C(O)[C@@]2(O)C(=O)C3=C(O)c4c(O)ccc(Cl)c4[C@@H](O)[C@H]3C[C@@H]12 | 13.6% (active)
CCOC(=O)C1=C(CC)Nc2ccccc2N=C1NC(=O)c1cccc(S(=O)(=O)N2CCCC2)c1 | -2.08% (inactive)
Cc1c(Br)c([N+](=O)[O-])nn1C(C)C(=O)Nc1nccs1 (stereo not given) | 1.64% (inactive)
O=C(Nc1ccc2c(c1)OCCO2)c1ccoc1 | 0.23% (inactive)
Oc1cccc2cc(-c3ccncc3)cnc12 | 2.66% (inactive)
O=C(CSc1nc2[nH]c(=O)[nH]c(=O)c2s1)Nc1cccc(F)c1 | -0.65% (inactive)
O=C(Nc1nnc(S(=O)(=O)N2CCOCC2)s1)c1cccc(Br)c1 | 3.61% (inactive)
COc1ccc(CCNC(=O)C(=O)NCC2OCCN2S(=O)(=O)c2ccc(F)cc2)cc1OC (stereo not given) | -0.5% (inactive)
O=c1oc2ccccc2cc1-c1csc(Nc2ccc(O)cc2)n1 | 22.5% (active)
Cc1ccc(-c2nc3ccccc3[nH]c2=O)cc1 | 8.59% (active)
COc1ccc(Nc2oc(-c3ccccc3Cl)nc2C#N)cc1 | -4.29% (inactive)
N#CCSc1nc2c(c(=O)n1Cc1ccccc1)C1(CCCC1)Cc1ccccc1-2 | -0.71% (inactive)

SMILES | activation
CCN(C(=O)COC(=O)C1CCN(S(=O)(=O)c2ccc(C)c(C)c2)CC1)C1CCS(=O)(=O)C1 (stereo not given) | 0.06% (inactive)
C/C(Cc1ccccc1)=N\NC(=O)CNC(=O)c1ccc2c(c1)OCCO2 | -1.21% (inactive)
Cc1ccc(C(=O)N/C(=C/c2cccs2)C(=O)NCC2CCCO2)cc1 (stereo not given) | 0.61% (inactive)
COc1ccccc1-c1cc(C(=O)N2CCCCC2)no1 | 3.83% (inactive)
CC(=O)c1ccc(NC(=O)CCc2nnc3ccc(NCc4ccco4)nn23)cc1 | 3.69% (inactive)
COc1ccc(CN2CCCC(C(=O)c3ccc(Cl)cc3)C2)cc1Cn1cncn1 (stereo not given) | 1.04% (inactive)
COC(=O)c1ccc(NC(=O)C23CC4CC(C2)CC(n2cnc(Cl)n2)(C4)C3)cc1 | 2.12% (inactive)
O=C(COc1ccc2ccc(=O)oc2c1)NCC(O)c1ccccc1 (stereo not given) | 1.75% (inactive)
O=C(Cc1ccc(-n2c(=O)c3sccc3n(Cc3ccc(F)cc3)c2=O)cc1)NCc1ccco1 | -1.57% (inactive)
CC1(C(=O)NS(=O)(=O)c2ccccc2Cl)CCN1C(=O)c1cccc(F)c1 (stereo not given) | 1.46% (inactive)
COc1ccc(/C=C/C(=O)Nc2ccc(C34CC5CC(CC(O)(C5)C3)C4)cc2)cc1OC | 7.97% (active)
CCOc1ccccc1NS(=O)(=O)c1cc2c3c(c1)C(C)C(=O)N3CCC2 (stereo not given) | 3.36% (inactive)
Cn1cc(S(=O)(=O)Nc2ccc(Cl)cc2Cl)c(=O)n(C)c1=O | 1.45% (inactive)
Fc1ccc(CNc2nc3ccccc3n3nnnc23)cc1 | 4.29% (inactive)
Cc1nn(CC(=O)Nc2ccc3c(c2)nc(CN2CCCCC2)n3C)c(=O)c2ccccc12 | -1.92% (inactive)
Cc1nnc(Sc2nc3c(c(=O)[nH]c(=O)n3C)n2Cc2ccccc2)s1 | 21.3% (active)
COc1ccccc1N1CCN(C(=O)c2cc(-c3ccc(Br)cc3)on2)CC1 | 17.8% (active)
CCN(CC)CCN1C(=O)C2C(C(=O)Nc3ccc(Br)cc3)C3C=CC2(O3)C1C(=O)NC1CCCCC1 (stereo not given) | -1.41% (inactive)
Cc1ccc2c(c1)N(CC(=O)NCC1CCCO1)C(=O)CO2 (stereo not given) | 0.58% (inactive)
CCOc1ccc(NC(=O)CN(C)C(=O)COc2cccc(CC)c2)cc1OCC | 0.68% (inactive)
COc1ccc(S(=O)(=O)N(C)C)cc1NC(=O)CSc1ncccn1 | 2.15% (inactive)
CCN(C[C@H]1N[C@@](Cc2ccccc2)(C(=O)OC)[C@H]2C(=O)N(Cc3ccccc3)C(=O)[C@@H]12)C(=O)c1ccc(C)cc1 | -1.78% (inactive)

SMILES | activation
Cc1nnc(SCCCn2c(N3CCCCC3)nc3c2c(=O)[nH]c(=O)n3C)s1 | 3.13% (inactive)
c1ccc2c(c1)OCC(c1nn3cnnc3s1)O2 (stereo not given) | 3.93% (inactive)
NC(=O)c1ccsc1NC(=O)COC(=O)COc1ccc(C=O)cc1 | 1.47% (inactive)
O=C(c1cc(-c2ccc(Cl)cc2)on1)N1CCN(c2ccccc2)CC1 | 3.73% (inactive)
C[C@H](CO)N1C[C@H](C)[C@@H](CN(C)S(=O)(=O)c2ccc(Oc3ccccc3)cc2)OCc2cn(nn2)CCCC1=O | -2.73% (inactive)
Cc1ccc(-c2c3c(=O)n(C)c(=O)n(C)c3cn2-n2cnnc2)cc1 | 10.3% (active)
O=C(N/N=C/c1ccco1)c1csc2c1CCCC2 | 1.3% (inactive)
O=S(=O)(c1ccccc1)N1CCc2ccccc21 | 1.28% (inactive)
COc1ccc(NC(=O)CSc2ccc(-c3ccco3)nn2)c(OC)c1 | 0.41% (inactive)
CC[C@]1(C(=O)OC)[C@H]2C(=O)N(Cc3ccccc3)C(=O)[C@H]2[C@H]2CN=C(SCc3ccc(C#N)cc3)N21 | 13.3% (active)
CCOc1ccc(CCNC(=O)C2CCN(c3ccc(N4CCOCC4)nn3)CC2)cc1OCC | 2.52% (inactive)
CC[C@]1(C(=O)OC)[C@H]2C(=O)N(Cc3ccccc3)C(=O)[C@H]2[C@H]2CN=C(SCc3ccccc3)N21 | 15.5% (active)
COc1ccc(Cl)cc1NC(=O)CN(C)C(=O)c1cc2ccccc2cc1OC | 0.89% (inactive)
Cc1cccc(NC(=O)CN2CCCN(S(=O)(=O)c3ccc(Br)s3)CC2)c1 | 0.67% (inactive)
N#CCSc1nc2ccc(N3CCOCC3)cc2c(=O)n1CCc1ccccc1 | -2.84% (inactive)
CCOc1cc(/C=C2\SC(N3CCCCC3)=NC2=O)ccc1O | 1.52% (inactive)
Oc1ccc(C2Nc3cccc4cccc(c34)N2)cc1 | 1.97% (inactive)
O=C(NC(CC(=O)N1CCN(c2ccccc2)CC1)c1ccccc1)c1ccccc1Cl (stereo not given) | -0.04% (inactive)
CN(c1ccccc1)c1nc(N)c([N+](=O)[O-])c(NCc2ccco2)n1 | 6.64% (inactive)
N#CCSc1nc2ccccc2c(=O)n1-c1ccccc1 | 9.45% (active)
CC1(Oc2ccccc2-c2ccno2)CCN(Cc2ccc(-c3ccccc3)o2)C1 (stereo not given) | 1.3% (inactive)
COCc1cc(=O)oc2cc(NS(=O)(=O)c3ccc(C)cc3)ccc12 | 0.66% (inactive)

SMILES | activation
CCN(CC)C(=O)CSc1nnc(CNc2ccc(F)cc2)n1Cc1ccco1 | -2.98% (inactive)
Cc1cc(C(=O)O)c(S(C)(=O)=O)s1 | -0.08% (inactive)
Cc1ccc(N2C(=O)N3[C@@H]4c5ccccc5OC[C@@H]4[C@@H](c4ccccc4)[C@@]3(C)C2=O)cc1 | -0.85% (inactive)
O=C(NC1CCCC1)c1cc(-c2ccccc2)on1 | 8.61% (active)
O=[N+]([O-])c1ccccc1OCCCCN1CCCCC1 | 1.12% (inactive)
N#C/C(=C(\O)CCl)c1nnc2n1CCCCC2 | -0.95% (inactive)
CN(C)S(=O)(=O)c1ccc2oc(SCC(=O)Nc3ccccc3F)nc2c1 | 7.74% (active)
CCN1C[C@@H]2[C@@H]3C(=O)N(Cc4ccccc4)C(=O)[C@@H]3[C@](C)(C1=O)N2C(=O)c1ccc(C(C)(C)C)cc1 | 1.3% (inactive)
CN(C)C(CNC(=O)c1cc(Br)c(Br)s1)c1ccco1 (stereo not given) | 0.51% (inactive)
O=C(NCC1(N2CCCCC2)CCCCC1)c1ccc(NS(=O)(=O)c2ccc(F)cc2)cc1 | 2.54% (inactive)
CN(Cc1ccccc1)C(=O)C1CCCN(c2ncnc3c2nc2n3CCCCC2)C1 (stereo not given) | 1.56% (inactive)
Cc1ccc(C)c(NC(=O)c2ccc3nccnc3c2)c1 | -0.14% (inactive)
CC(C)N1C(=S)SC(C)(C)C1n1oc(=O)n(-c2ccc(Cl)c(Cl)c2)c1=O (stereo not given) | -0.29% (inactive)
COCOCCn1cc(CN2CCS(=O)(=O)N(Cc3ccc(-c4ccccc4)cc3)C(CC(C)C)C2=O)nn1 (stereo not given) | -0.25% (inactive)
Cc1ccc(C(NC(=O)C2CCN(CCOc3ccc(Cl)cc3Cl)CC2)c2ccccn2)cc1 (stereo not given) | 1.16% (inactive)
CN(CC(=O)NCc1cccnc1)S(=O)(=O)c1cc(Cl)ccc1Cl | -2.15% (inactive)
Cc1cc(C)n2nc(SCC(N)=O)nc2n1 | 0.08% (inactive)
CCOc1ccc(NC(=S)N2CCCCCC2)cc1 | 1.3% (inactive)
Cc1ccccc1Nc1c([N+](=O)[O-])ccc2nonc12 | 8.33% (active)
